Assay [1] in a line: NCI Yeast Anticancer Drug Screen. Data for the rad50 strain (AID 155).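 Note: 0% = growth of vehicle-only cultures of the same strain.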 The note with it: S. cerevisiae rad50 strain growth inhibition, hits give high values; at 50.0 µM unless noted. In outline:
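Compounds were tested on a yeast strain with an engineered DNA damage repair alteration; the reported value is growth inhibition normalised to vehicle treatment.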

Assay [2] can be described thus: NCI Yeast Anticancer Drug Screen. Data for the mec2-1 strain (AID 157). The note with it: S. cerevisiae mec2-1 strain, hits give high values; at 50.0 µM unless noted. The method, boiled down: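 Using mec2-1 yeast: add compound, measure growth, express inhibition versus vehicle-treated cultures.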
Assay [3] can be described thus: NCI Yeast Anticancer Drug Screen. Data for the sgs1 mgt1 strain (AID 161).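 Note: 0% = growth of cultures given vehicle only.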 The note with it: S. cerevisiae sgs1 mgt1 strain, hits give high values; at 50.0 µM unless noted. The method, boiled down:
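Percent growth inhibition was derived by comparing compound-exposed mutant yeast with vehicle-exposed cultures. The strain carries alterations in DNA damage repair.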

Assay [4] is described as follows: NCI Yeast Anticancer Drug Screen. Data for the cln2 rad14 strain (AID 165).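 Note: 0% = growth equal to vehicle treated cultures.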 The settings on record: S. cerevisiae cln2 rad14 strain, hits give high values; at 50.0 µM unless noted. The method, boiled down: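 Yeast strain cln2 rad14, bearing defects in cell cycle control and DNA repair, serves as the test system; values reflect growth inhibition compared with vehicle.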

Assay [5] is described as follows: NCI Yeast Anticancer Drug Screen. Data for the bub3 strain (AID 167). The note with it: S. cerevisiae bub3 mutant strain, hits give high values; at 50.0 µM unless noted. The method, boiled down: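 Growth of a checkpoint-deficient yeast mutant is measured after compound exposure. Values represent inhibition relative to vehicle.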
Assay [6] can be described thus: NCI Yeast Anticancer Drug Screen. Data for the mlh1 rad18 strain (AID 175). The settings on record: S. cerevisiae mlh1 rad18 strain growth inhibition, hits give high values; at 50.0 µM unless noted. The method, boiled down:
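Steps: expose repair-defective yeast to compound; measure growth; express inhibition against vehicle-treated controls.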

The record followed here is PubChem BioAssay (NCI).

About 79,000 compounds went through this panel and 15% of them were active in at least one assay; those are over-represented in the sample as a whole. Values without a mark were called inactive. Active and inactive are the calls of the source. Cut-off read from the data, not from the text of the source: active = growth inhibition above about 70%; inactive = the rest.

Take `O=c1[nH]c2nc3ccccc3c(=O)n2nc1Cc1ccccc1`: the growth inhibition in assay [1] is -15.7%; in assay [2], -19.6%; in assay [3] it was -8.6%; in assay [4], -2.05%; in assay [5], -13.3%; in assay [6], 0.7%.
For the compound `COc1cc(N=Nc2c(N)nc(N)[nH]c2=O)c(OC)cc1Cl`, the growth inhibition in assay [1] was -8.45%; in assay [2], 3.65%; in assay [3], -8%; in assay [4], 5.05%; in assay [5], 1.35%; in assay [6], 3%.
As to `CCOC(=O)c1nc(N)nc(N)c1-c1ccc(Cl)cc1`, the growth inhibition in assay [1] is 3.6%; in assay [2], 10.7%; in assay [3], -3.4%; in assay [4], -4.9%; in assay [5], 15.6%; in assay [6], -1.2%.
As to `O=C(O)c1cccc(-c2ccccc2)c1O.O=C(O)c1cccc(-c2ccccc2)c1O.[Cu]`, the growth inhibition in assay [1] was 41.2%; in assay [2], 39.5%; in assay [3] it was 21.6%; in assay [4] it was 2.6%; in assay [5], 33.9%; in assay [6] it was 32.4%.
Regarding `O=S(=O)(Nc1nccs1)c1ccc(NCc2c3ccccc3nc3cc(Cl)ccc23)cc1`, the growth inhibition in assay [1] is 13.3%; in assay [2], 3.15%; in assay [3], 9.75%; in assay [4] it was -6.65%; in assay [5], -0.2%; in assay [6], 25.8%.
Regarding `C[N+](C)(C)c1ccc2[nH]c3ccccc3c2c1`, the growth inhibition in assay [1] was 8.7%; in assay [2], -11.2%; in assay [3], 8.25%; in assay [4], -27.8%; in assay [5] it was -6.5%; in assay [6] it was 7.55%.
Take `CC(C)=CC1(C)/C(=N\O)C(C)(CC(C)C)C(=O)N1O` (stereo unspecified): the growth inhibition was -7.15% in assay [1]; -15.2% in assay [2]; -11.8% in assay [3]; -2.2% in assay [4]; -5.65% in assay [5]; -19.4% in assay [6].
`Cc1[nH]c(=O)nc(N/N=C/c2ccc(Cl)cc2)c1C(=O)NC(C)(CO)CO`: the growth inhibition in assay [1] is -30.6%; in assay [2], -14.6%; in assay [3], -43.5%; in assay [4] it was -10.4%; in assay [5] it was 16.7%; in assay [6] it was -3.45%.
As for `Nc1cccc(B(O)O)c1`, the growth inhibition in assay [1] was -16.6%; in assay [2], -65%; in assay [3] it was -34.3%; in assay [4] it was -5.75%; in assay [5] it was -29.6%; in assay [6], -15.8%.
Turning to `O=C1CCC2OC(=O)C3CCCC1C23` (stereo unspecified), the growth inhibition in assay [1] was -6.05%; in assay [2] it was -1.85%; in assay [3] it was -19%; in assay [4] it was 0.1%; in assay [5], -2.65%; in assay [6] it was -14.2%.
For the compound `CC1(O)C2CC3CC(C2)CC1C3` (stereo unspecified), the growth inhibition in assay [1] is -1.1%; in assay [2], -3.1%; in assay [3] it was -13.3%; in assay [4], -59%; in assay [5], 13.2%; in assay [6], 10.3%.
As to `NC(=O)Nc1ccccc1-c1ccccc1`, the growth inhibition was -0.6% in assay [1]; -11.2% in assay [2]; 13.8% in assay [3]; -26.4% in assay [4]; -10.8% in assay [5]; 7.45% in assay [6].
On to `CN1CCN(C(=S)N(C)C(=O)c2ccco2)CC1`, for which the growth inhibition in assay [1] is -37.8%; in assay [2], -36.9%; in assay [3], -48.9%; in assay [4] it was -8.85%; in assay [5], -44.4%; in assay [6], -40.1%.
For the compound `C/C(=C\C(=O)c1ccc(Sc2ccccc2)cc1)c1ccc(Sc2ccccc2)cc1`, the growth inhibition in assay [1] was 25.1%; in assay [2], -4.85%; in assay [3], 6.15%; in assay [4], -17.6%; in assay [5], 24.1%; in assay [6], 21.2%.
With `NC(=O)NN(Cc1ccc2c(c1)OCO2)N=O`, the growth inhibition was -7.25% in assay [1]; -6% in assay [2]; -5.55% in assay [3]; -16.6% in assay [4]; 16.2% in assay [5]; 1.9% in assay [6].
On to `CC(=O)O/N=C(\C(c1ccccc1)c1ccccc1)C1c2ccccc2-c2ccccc21`, for which the growth inhibition was 91.3% (active) in assay [1]; 88.7% (active) in assay [2]; 96.9% (active) in assay [3]; 91.2% (active) in assay [4]; 64.8% in assay [5]; 96.2% (active) in assay [6].
With `COC(=O)c1ccc(Oc2nc3ccc(C(F)(F)F)cc3nc2-c2ccccc2)cc1`, the growth inhibition in assay [1] was -11.9%; in assay [2], -31.9%; in assay [3], 14.3%; in assay [4], -34.1%; in assay [5], -23.8%; in assay [6] it was -19.1%.
`Nc1n[n+](-c2cccc([N+](=O)[O-])c2)no1`: the growth inhibition was 32.4% in assay [1]; 16.4% in assay [2]; 69.5% in assay [3]; 5.3% in assay [4]; 81.4% (active) in assay [5]; 32.5% in assay [6].
On to `COc1ccc2c(c1)[nH]c1c3ccc(OC)cc3oc(=O)c21`, for which the growth inhibition in assay [1] is -52%; in assay [2], -50%; in assay [3] it was -35.5%; in assay [4], 1.95%; in assay [5], -38.6%; in assay [6] it was -33.9%.
Take `CC1(C)OC(=O)C(=Cc2ccc3c(c2)OCO3)C(=O)O1`: the growth inhibition in assay [1] was 16.1%; in assay [2] it was 4.25%; in assay [3], -3.65%; in assay [4], 19%; in assay [5], -8%; in assay [6] it was 5.1%.
`C=C[C@]1(C)C=C2CC[C@@H]3[C@](C)(CCC[C@@]3(C)C(=O)O)[C@H]2CC1`: the growth inhibition in assay [1] is 14.5%; in assay [2], 8.7%; in assay [3], 13.8%; in assay [4] it was -9.05%; in assay [5] it was -1.9%; in assay [6], 29.8%.
